Screens deposited in PubChem by National Center for Advancing Translational Sciences (NCATS).
A selection: hits, their analogues and other compounds. The true share with any hit is near 3.6%.
Hsp90 Hop PPI: qHTS Assay for Disrupters of an Hsp90 Co-Chaperone Interaction | AlphaScreen TPR2A-His6 binding biotin-Hsp90 C-terminal peptide | Potency, µM (top dose mostly 57 µM), for the others: top-dose activity change, negative = inhibition | actives 0.44% (n = 71,000) | AID 595, 2007 | Hsp90 C-terminal peptide / TPR2A (Hop) interaction, human; active means well fitted curve in either direction with a large enough effect; inconclusive means small, poorly fitted or top-dose-only effect, or another doubt; further: on the % scale 0 is the no-effect control and ±100 the full control effect
CRE Fsk mod: Cell signaling CRE-BLA (Fsk stim); CHO CRE-bla reporter (cAMP response element driving beta-lactamase), forskolin EC10, beta-lactamase ratio; Potency, µM (titrated, usually from 38.2 µM), without a hit: at the highest dose activity change, negative = inhibition, usual class: activators; actives 2.5% (n = 71,000); active means well fitted activation curve with a large enough effect in the signal ratio, with a control signal flat, not every such curve was filed as active; inconclusive means small, poorly fitted or top-dose-only effect, or effect the other way, or a change in a side signal; the % refers to the signal ratio; further: % of control where 0% means no effect
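Modulation of forskolin-driven signalling is measured in CHO cells carrying a CRE-controlled beta-lactamase reporter. Cells are stimulated with EC10 NKH 477 in the presence of titrated compound for 3 h at 37 °C, then loaded with CCF4 for 2 h at room temperature.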
Tau filament bind: qHTS Assay for Tau Filament Binding | Potency, µM (titrated, usually from 57.1 µM), without a hit: at the top dose activity change, negative = inhibition | AID 596, 2007 | actives 2% (n = 71,000) | Microtubule-associated protein tau (Homo sapiens), P10636 | recombinant tau filaments, thioflavin S fluorescence, 15 h; filaments grown with octadecylsulfate alongside compound;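 further: on the % scale 0 is the no-effect control and ±100 the full control effect; actives lower thioflavin S fluorescence by blocking filaments or displacing dye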
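ThS-based fibril read: tau 1 uM final, inducer ODS 30 uM final, 37 C for 15 h, ex 450/em 510 nm.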
IkB sig inh: IkB Signaling. ABC-DLBCL IkBa-CBG/CBR dual luciferase ratio, 4 h; response scale: scaled: untreated 0%, proteasome inhibitor 100%. Potency, µM (top dose mostly 57.1 µM), inactives show at the highest dose IkBa stabilization activation. actives 0.04% (n = 110,000); active means well fitted curve in the direction sought with a large enough effect in the signal ratio, not every such curve was filed as active; inconclusive means small, poorly fitted or top-dose-only effect, or a change in a side signal; the % refers to the signal ratio;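 further: the direction sought is a rising ratio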
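Curves were fitted separately to fusion (green), unfused (red) and ratio luminescence, then classed by r2, magnitude and activity. Cells: OCI-Ly3, 4 h compound plus doxycycline at 37C; 10 uM MG-132 defined full response.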
15-hLO inh: qHTS Assay for Inhibitors of 15-hLO (15-human lipoxygenase) | Polyunsaturated fatty acid lipoxygenase ALOX15 (Homo sapiens), P16050 | purified 15hLO-1, xylenol orange hydroperoxide absorbance | Potency, µM (top dose mostly 57.1 µM), for inactives: top-dose activity change, negative = inhibition, actives largely listed as inhibitors | actives 1.4% (n = 74,000); further: on the % scale 0 is the no-effect control and ±100 the full control effect; nearly all actives have a fitted effect of over 55% in size
Target sequence (P16050 whole entry, looked up): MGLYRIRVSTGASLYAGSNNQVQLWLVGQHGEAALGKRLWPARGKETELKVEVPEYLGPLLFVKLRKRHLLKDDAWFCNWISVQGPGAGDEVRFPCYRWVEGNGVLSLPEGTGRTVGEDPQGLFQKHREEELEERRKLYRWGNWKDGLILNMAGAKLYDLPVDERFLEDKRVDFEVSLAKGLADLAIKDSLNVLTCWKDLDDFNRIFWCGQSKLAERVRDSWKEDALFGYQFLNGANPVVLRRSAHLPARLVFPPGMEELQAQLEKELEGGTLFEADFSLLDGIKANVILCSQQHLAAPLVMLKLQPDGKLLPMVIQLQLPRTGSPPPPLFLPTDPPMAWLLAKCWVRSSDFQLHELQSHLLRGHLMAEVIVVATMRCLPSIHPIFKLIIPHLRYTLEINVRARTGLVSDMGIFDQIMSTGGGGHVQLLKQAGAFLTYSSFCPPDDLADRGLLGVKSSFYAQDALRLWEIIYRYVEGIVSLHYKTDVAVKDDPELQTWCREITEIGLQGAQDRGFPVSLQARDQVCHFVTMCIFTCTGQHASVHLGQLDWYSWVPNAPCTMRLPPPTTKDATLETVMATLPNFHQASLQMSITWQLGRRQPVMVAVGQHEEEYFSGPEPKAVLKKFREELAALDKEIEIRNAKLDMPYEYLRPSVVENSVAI
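Hydroperoxide formed from arachidonic acid (50 uM) by purified human 15hLO-1 (40 nM) oxidizes ferrous iron, and the ferric-xylenol orange complex is read at 573 versus 405 nm. Compounds were preincubated 15 min; reaction ran 6 min at room temperature.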
Numbers without * were called inactive; ? = inconclusive; nt = no result shown; [ ] = another dose, or the depositor's remark. Unless noted, the call rests on the fitted dose curve; in most records, active means well fitted curve in the direction sought with a large enough effect; inconclusive means small, poorly fitted or top-dose-only effect, or another doubt; inactive means no such curve, though single readings can be large; an effect the other way counts as inactive or inconclusive. Potency means the concentration at half of the fitted maximal effect.

SMILES	Hsp90 Hop PPI	CRE Fsk mod	Tau filament bind	IkB sig inh	15-hLO inh
N#Cc1cc2sc3nnc(-c4ccncc4)n3c2cc1C#N	-12.3%	13.6%	7.94µM*	2.6%	2.2%
O=C(c1ccc2nc(-c3ccco3)c(-c3ccco3)nc2c1)N1CCN(c2ccccc2)CC1	?	?	1µM*	?	3.16µM*
O=S(=O)(c1ccc2nc(-c3ccco3)c(-c3ccco3)nc2c1)N1CCOCC1	-22.9%	?	27.8%	?	2.51µM*
O=c1c(-c2ccccc2)nc2cnc(N3CCNCC3)nc2n1Cc1cccs1	-0.6%	?	5.01µM*	-1.2%[11.4 µM]	-3.0%
O=C(CSc1nc2c([nH]c3ccccc32)c(=O)n1-c1ccc(F)cc1)NCc1ccc(F)cc1	nt	nt	nt	3.8%	nt
O=C(Nc1cccc(-c2cnc3ccccc3n2)c1)c1ccco1	-6.5%	?	31.6µM*	-3.7%	-10.7%
CC1=C(C(=O)Nc2ccc(Cl)cc2)C(C(C)C)n2nc(SCc3cccc(C)c3)nc2N1 (stereo unspecified)	nt	nt	nt	-0.8%	nt
O=C(Nc1ccc(Br)cc1)C1CCN(S(=O)(=O)c2cccc3nsnc23)CC1	nt	nt	nt	-5.7%	nt
O=C1CC(c2ccc(O)c(O)c2)Oc2cc(O)cc(O)c21 (stereo unspecified)	nt	nt	nt	nt	10µM*
Cc1cccn2c(=O)c3cc(C(=O)NCc4cccnc4)c(=N)n(C(C)C)c3nc12	-5.8%	12.6µM*	388.3%	1.6%	-6.1%
CCOC(=O)OCC1OC(C#Cc2ccc(F)cc2F)C=CC1OC(=O)OCC (stereo unspecified)	nt	nt	nt	nt	-1.9%[11.4 µM]
CCCn1c(=NC(=O)c2ccncc2)c(C#N)cc2c(=O)n3cccc(C)c3nc21	-1.0%	1µM*	338.3%	1.9%	5.0%
O=c1c2cc(N3CCOCC3)ccc2[nH]c(=S)n1CCN1CCCC1	-7.1%	-1.6%	-4.4%	3.5%	-18.9%
Cc1nc2ccccc2c2oc(C(=O)N3CCc4ccccc43)cc12	-1.7%	0.398µM*	49.2%	-4.6%	-2.0%
CCCc1c(OCCCOc2ccc(OCC(=O)O)cc2)ccc(C(C)=O)c1O	-6.3%	2.51µM*	9.6%	0.0%	-4.4%
CCc1nc2ccc(C(=O)N3CCN(c4ccccc4)CC3)cc2nc1CC	nt	nt	nt	-0.8%	nt
Cc1oc2ncn(CC(C)C)c(=O)c2c1C(=O)NCCCN1CCCCC1C (stereo unspecified)	nt	nt	nt	1.9%	nt
Cc1ccc(CNC(=O)CCCn2c(=O)c3ccccc3n(CC(=O)C(C)(C)C)c2=O)cc1	nt	nt	nt	-2.3%	nt
Cc1nc2ccccc2c(=O)n1/N=C/c1cn(-c2ccccc2)nc1-c1cccs1	-3.1%	2.51µM*	25.2%	?	-5.4%
COC(=O)c1ccc(O)c(Sc2cc(C(=O)OC)ccc2O)c1	-1.2%	15.0%	9.5%	?	15.8µM*
O=C(Nc1ccc(F)cc1)N(CCCN1CCOCC1)Cc1cc2cc3c(cc2[nH]c1=O)OCCO3	-1.8%	?	12.4%	2.2%	-9.5%
O=C(c1cc2nc(-c3ccco3)cc(C(F)(F)F)n2n1)N1CCN(c2ccccc2)CC1	-16.2%	24.7%	10µM*	-3.3%	-24.5%
CN1C(=O)CSc2ccc(NC(=O)Nc3ccccn3)cc21	-8.9%	-19.2%	10µM*	?	3.5%
CCc1ccc2c(c1)[C@]1(C(=O)N2)[C@@H]2C(=O)N(Cc3ccccc3)C(=O)[C@@H]2[C@@H]2CCCN21	-9.8%	-9.1%	20µM*	1.1%	-8.9%
COc1ccccc1CCNC(=O)c1cc2c(=O)n3cccc(C)c3nc2n1C	nt	nt	nt	1.6%	nt
SMILES	Hsp90 Hop PPI	CRE Fsk mod	Tau filament bind	IkB sig inh	15-hLO inh
COc1nc(C#N)nc(N(C)C)n1	-7.9%	18.0%	12.6µM*	-4.0%	4.0%
CSc1ccc(C2C(C#N)=C(N)N(c3ccccc3)C3=C2C(=O)CCC3)cc1 (stereo unspecified)	-13.4%	-18.8%	-18.9%	-0.9%	-6.5%
O=c1c2c3c(sc2ncn1/N=C/c1ccco1)CCCC3	-4.8%	20.9%	21.8%	0.0%	-10.0%
O=C1c2c(O)cc(O)cc2O[C@@H](c2ccc(O)c(O)c2)[C@H]1O	?	-4.0%	-8.1%	1.6%	12.6µM*
CC(=O)N=c1c(C#N)cc2c(=O)n3cccc(C)c3nc2n1CC(C)C	nt	nt	nt	nt	-13.5%
CCOc1ccc(S(=O)(=O)N2CCC(N3CCN(Cc4ccc(C)cc4)C(=O)C3=O)CC2)cc1	nt	nt	nt	1.2%	nt
Cc1sc2nc(C(C)C)nc(SCC(=O)NCc3ccco3)c2c1C	-0.4%	?	8.5%	?	-11.7%
O=C(c1cnccn1)N1CCc2ccccc21	-4.4%	-12.7%	-7.3%	0.0%	15.8µM*
CCN1CCN(c2oc(COc3ccc(-c4ccccc4)cc3)nc2C#N)CC1	?	5.01µM*	323.9%	?	-4.6%
CC1=C(c2ccc(C)cc2)S(=O)(=O)N(Cc2ccc(C(=O)Nc3ccc(C)c(F)c3)cc2)C1=O	nt	nt	nt	0.1%	nt
COc1nnc(-c2ccc(C)c(S(=O)(=O)NCCO)c2)c2ccccc12	-0.3%	?	-3.2%	-0.7%	4.3%
Cc1ccc(Cc2nc3ccccc3nc2SCC(=O)N2CCCc3ccccc32)cc1	nt	nt	nt	0.6%	nt
CC(=O)Nc1ccc(NC(C)=O)s1	-0.5%	0.0%	-9.6%	5.1%	20µM*
Cc1ccsc1C=Nc1ccc(O)cc1	-22.6%	?	20µM*	?	?
C=CCn1c2ccccc2c2nnc(SCC(=O)NC(C(=O)OC)C(C)C)nc21 (stereo unspecified)	-1.8%	5.01µM*	8.2%	-2.0%	-1.7%
COc1ccc2c(c1)CCc1c(-c3noc4c3CCc3cc(OC)ccc3-4)noc1-2	1.2%[11 µM]	-6.6%[7.6 µM]	6.2%[11.4 µM]	-0.6%[11.4 µM]	2.5%[11.4 µM]
Cn1c(NC(=O)c2ccccc2C(F)(F)F)cc(=O)n(C)c1=O	0.3%	15.9%	10.3%	-1.4%	8.0%
O=C(CC(c1cccs1)N1Cc2ccccc2C1=O)Nc1cccc(F)c1 (stereo unspecified)	nt	nt	nt	0.5%	nt
O=C(CSc1nnc(-c2ccccc2)o1)c1nnc(-c2ccccc2)o1	-19.3%	?	3.98µM*	?	20µM*
COc1ccc(CCNc2nnc(Sc3nnnn3-c3ccccc3)s2)cc1OC	-3.9%	10µM*	-3.3%	?	6.6%
CC1=NNC(=S)NCCCN2CCN(CCCNC(=S)NN=C(C)C=NNC(=S)NCCCN3CCN(CCCNC(=S)NN=C1)CC3)CC2	3.98µM*	-10.6%[7.6 µM]	?	1.2%[11.4 µM]	13.5%[11.4 µM]
O=C1C=C[C@@H](O)[C@H]2[C@@H]3C(=O)N(Cc4ccccc4)C(=O)[C@@H]3CC[C@H]12	nt	nt	nt	nt	4.1%[11.4 µM]
COc1ccc(NC(=O)Cn2ccn(Cc3ccccc3)c(=O)c2=O)cc1Cl	nt	nt	nt	-1.4%	nt
